Results as given in PubChem BioAssay (EPA / NIEHS).
Records with an inconclusive call do not appear. The source made the active and inactive calls. Rule for the calls, unless noted: active = hit-call score of the fitted dose curve at least 0.9, where 1 is the maximum; inactive = score below 0.9.

Legend:
[1] = target: human RAR-related Orphan Receptor gamma (RORg), RORC (gene 6097) (UniProt P51449); experiment: ATG_RORg_TRANS: Attagene TRANS-FACTORIAL HepG2 Assay for human RAR-related Orphan Receptor gamma (RORg) (AID 2283011; active = hit-call score of the fitted dose curve at least 0.9, where 1 is the maximum)
Sequence of human RAR-related Orphan Receptor gamma (RORg), RORC (gene 6097) (P51449 whole entry, looked up, the tested form may be a part): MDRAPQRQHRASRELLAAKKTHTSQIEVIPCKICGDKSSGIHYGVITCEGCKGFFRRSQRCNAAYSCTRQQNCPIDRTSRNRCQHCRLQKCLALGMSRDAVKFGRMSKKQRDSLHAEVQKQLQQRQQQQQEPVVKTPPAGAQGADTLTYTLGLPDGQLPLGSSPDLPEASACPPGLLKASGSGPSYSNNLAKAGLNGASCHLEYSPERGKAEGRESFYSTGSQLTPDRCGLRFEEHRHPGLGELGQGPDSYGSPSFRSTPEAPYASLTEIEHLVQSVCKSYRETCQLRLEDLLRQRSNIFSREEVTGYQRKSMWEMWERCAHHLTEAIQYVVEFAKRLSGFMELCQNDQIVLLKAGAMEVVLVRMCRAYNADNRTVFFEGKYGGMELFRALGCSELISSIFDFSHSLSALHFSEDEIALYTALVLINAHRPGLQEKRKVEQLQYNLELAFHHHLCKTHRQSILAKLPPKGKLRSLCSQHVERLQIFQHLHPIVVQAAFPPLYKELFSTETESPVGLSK
In short: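 Chimeric RORg-Gal4 transactivation in transfected HepG2; 24 h exposure; RT-PCR/capillary electrophoresis readout of reporter mRNA, DMSO baseline.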

[2] = target: Retinoic acid receptor RXR-alpha (Homo sapiens) (UniProt P19793); experiment: ATG_RXRa_TRANS: Attagene TRANS-FACTORIAL HepG2 Assay for human Retinoid X Receptor alpha (RXRa) (AID 2283012; active = hit-call score of the fitted dose curve at least 0.9, where 1 is the maximum)
Sequence of Retinoic acid receptor RXR-alpha (Homo sapiens) (P19793 whole entry, looked up, the tested form may be a part): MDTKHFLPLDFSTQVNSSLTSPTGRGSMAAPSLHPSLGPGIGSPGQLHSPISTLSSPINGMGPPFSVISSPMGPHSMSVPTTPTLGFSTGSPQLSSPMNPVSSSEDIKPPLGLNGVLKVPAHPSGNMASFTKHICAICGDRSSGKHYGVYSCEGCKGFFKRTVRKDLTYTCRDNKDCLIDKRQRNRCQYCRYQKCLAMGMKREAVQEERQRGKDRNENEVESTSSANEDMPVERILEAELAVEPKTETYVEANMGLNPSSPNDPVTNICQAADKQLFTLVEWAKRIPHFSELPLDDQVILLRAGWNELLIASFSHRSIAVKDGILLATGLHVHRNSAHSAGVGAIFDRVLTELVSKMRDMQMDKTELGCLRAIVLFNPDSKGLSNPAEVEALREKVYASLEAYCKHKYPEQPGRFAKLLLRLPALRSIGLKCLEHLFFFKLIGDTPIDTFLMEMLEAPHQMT
In short: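 Chimeric NR-GAL4 trans-activation in HepG2, 24 h treatment; reporter transcripts quantified by fluorescence on capillary electrophoresis, analysed for upward change from DMSO.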

[3] = target: human Retinoid X Receptor beta (RXRb), RXRB (gene 6257) (UniProt P28702); experiment: ATG_RXRb_TRANS: Attagene TRANS-FACTORIAL HepG2 Assay for human Retinoid X Receptor beta (RXRb) (AID 2283013; active = hit-call score of the fitted dose curve at least 0.9, where 1 is the maximum)
Sequence of human Retinoid X Receptor beta (RXRb), RXRB (gene 6257) (P28702 whole entry, looked up, the tested form may be a part): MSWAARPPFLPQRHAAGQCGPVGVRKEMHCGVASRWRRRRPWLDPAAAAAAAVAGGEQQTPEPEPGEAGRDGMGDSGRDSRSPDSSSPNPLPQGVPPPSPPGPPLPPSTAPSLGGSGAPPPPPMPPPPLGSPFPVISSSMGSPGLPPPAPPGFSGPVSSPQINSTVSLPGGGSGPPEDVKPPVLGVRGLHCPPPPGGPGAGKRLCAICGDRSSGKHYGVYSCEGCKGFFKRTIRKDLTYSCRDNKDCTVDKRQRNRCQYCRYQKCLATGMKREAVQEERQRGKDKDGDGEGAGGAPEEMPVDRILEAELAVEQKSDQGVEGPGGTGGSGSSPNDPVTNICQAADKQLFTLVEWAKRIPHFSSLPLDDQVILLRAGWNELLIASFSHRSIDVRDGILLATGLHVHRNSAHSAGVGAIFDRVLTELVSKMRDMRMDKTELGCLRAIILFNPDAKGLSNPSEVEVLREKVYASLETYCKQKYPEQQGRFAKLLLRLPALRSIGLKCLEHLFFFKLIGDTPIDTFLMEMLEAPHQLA
In short: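 After a 24 h incubation with test chemical, transfected HepG2 cells carrying NR-Gal4 fusions and GAL4-UAS reporter transcription units yield RNA whose reporter cDNA is FAM-labelled, HpaI-cut and sized by capillary electrophoresis; increases over DMSO are scored.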

[4] = read-out: E-selectin (Homo sapiens) (UniProt P16581); experiment: BSK_3C_Eselectin: BioMAP Diversity Plus: 3C Assay for Eselectin Biomarker Activity (AID 2283015); conditions: primary human endothelial cells (HUVEC); actives raise or lower the signal
In short: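 Endpoint derived by bidirectional fitting against DMSO vehicle; signal is ELISA-detected E-selectin from primary HUVEC at 24 h post-dosing, with parallel SRB staining (0.1% SRB, 560 nm) flagging cytotoxicity.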

[5] = read-out: Interleukin-1 alpha (IL1a), IL1A (gene 3552); experiment: BSK_BE3C_IL1a: BioMAP Diversity Plus: BE3C Assay for Interleukin-1 alpha (IL1a) Biomarker Activity (AID 2283016); conditions: primary human bronchial epithelial cells; actives raise or lower the signal
In short: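 Measured in human lung primary bronchial epithelial cells: IL-1a by ELISA at 24 h after dosing, with bidirectional fitting against DMSO.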

[6] = read-out: Monocyte Chemoattractant Protein-1 (MCP1), CCL2 (gene 6347); experiment: BSK_3C_MCP1: BioMAP Diversity Plus: 3C Assay for Monocyte Chemoattractant Protein-1 (MCP1) Biomarker Activity (AID 2283017); conditions: primary human endothelial cells (HUVEC); actives raise or lower the signal
In short: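 Using human vascular primary endothelium, researchers measured MCP-1 by ELISA 24 h after treatment, with DMSO serving as negative control for bidirectional fitting.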

[7] = read-out: Monocyte Chemoattractant Protein-1 (MCP1), CCL2 (gene 6347); experiment: BSK_4H_MCP1: BioMAP Diversity Plus: 4H Assay for Monocyte Chemoattractant Protein-1 (MCP1) Biomarker Activity (AID 2283018); conditions: primary human endothelial cells (HUVEC); actives raise or lower the signal
In short: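 Primary human umbilical vein endothelium is exposed to chemical for 24 h before MCP-1 is assayed by ELISA. Concentration-response fitted bidirectionally relative to DMSO.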

[8] = read-out: Human Leukocyte Antigen - DR isotype (HLADR), HLA-DRA (gene 3122); experiment: BSK_3C_HLADR: BioMAP Diversity Plus: 3C Assay for Human Leukocyte Antigen - DR isotype (HLADR) Biomarker Activity (AID 2283019); conditions: primary human endothelial cells (HUVEC); actives raise or lower the signal
In short: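 Compound added to primary HUVEC cultures, 24 h incubation, then HLA-DR determined by ELISA; endpoint derived by bidirectional fitting relative to DMSO negative control.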

[9] = read-out: Interleukin-8 (IL8), CXCL8 (gene 3576); experiment: BSK_3C_IL8: BioMAP Diversity Plus: 3C Assay for Interleukin-8 (IL8) Biomarker Activity (AID 2283020); conditions: primary human endothelial cells (HUVEC); actives raise or lower the signal
In short: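 Using DMSO-treated wells as the baseline, bidirectional curve fitting was applied to ELISA-measured IL-8 from human umbilical vein endothelial cultures sampled 24 h after compound addition.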

[10] = read-out: Monokine induced gamma interferon (MIG), CXCL9 (gene 4283); experiment: BSK_3C_MIG: BioMAP Diversity Plus: 3C Assay for Monokine induced gamma interferon (MIG) Biomarker Activity (AID 2283021); conditions: primary human endothelial cells (HUVEC); actives raise or lower the signal;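 for AC50: MIG protein level measured by immunoassay in the treated endothelial cultures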
In short: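 ELISA-measured MIG in dosed HUVEC 3C cultures at 24 h, analysed by bidirectional fitting with DMSO defining baseline activity.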

[11] = read-out: Matrix Metallopeptidase 1 (MMP1), MMP1 (gene 4312); experiment: BSK_BE3C_MMP1: BioMAP Diversity Plus: BE3C Assay for Matrix Metallopeptidase 1 (MMP1) Biomarker Activity (AID 2283024); conditions: primary human bronchial epithelial cells; actives raise or lower the signal
In short: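 In this multiplexed primary-cell system, human bronchial epithelium received chemicals for 24 h before an ELISA for MMP1. Values reflect bidirectional fits normalised to the DMSO baseline.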

[12] = BSK_3C_Vis: BioMAP Diversity Plus: 3C Assay for Morphology Visualization (AID 2283025); conditions: primary human endothelial cells (HUVEC);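 note: fitted both ways so gain or loss versus DMSO counts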;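 for AC50: light microscopy image of cell morphology used as background control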
In short: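 Light-microscopy morphology readout, 24 h exposure, human primary umbilical vein endothelium; analysed relative to DMSO with bidirectional fitting.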

[13] = read-out: Pselectin, SELP (gene 6403); experiment: BSK_4H_Pselectin: BioMAP Diversity Plus: 4H Assay for Pselectin Biomarker Activity (AID 2283026); conditions: primary human endothelial cells (HUVEC); actives raise or lower the signal
In short: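 Bidirectional fits against DMSO gave the endpoint. Cells: primary human umbilical vein endothelium, chemical-treated for 24 h before ELISA detection of P-selectin.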

[14] = BSK_4H_SRB: Viability Assessment in the BioMAP Diversity Plus: 4H Assay (AID 2283027); conditions: primary human endothelial cells (HUVEC);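 note: cells exposed to compound for 24 h before staining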;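 for AC50: curves fitted both ways versus DMSO so AC50 may be loss or gain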
In short: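 Cytotoxicity read-out in primary human endothelial cells: after 24 h compound exposure, cells were TCA-fixed (10%), stained with 0.1% SRB and absorbance taken at 560 nm. Values fitted in both directions relative to DMSO.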

[15] = read-out: Thrombomodulin, THBD (gene 7056); experiment: BSK_3C_Thrombomodulin: BioMAP Diversity Plus: 3C Assay for Thrombomodulin Biomarker Activity (AID 2283029); conditions: primary human endothelial cells (HUVEC); actives raise or lower the signal
In short: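 In a multiplexed primary-cell system, human umbilical vein endothelium received chemical and was assayed 24 h later for thrombomodulin by ELISA. Parallel cultures were SRB-stained (0.1% SRB after 10% TCA fixation, read at 560 nm) to flag cytotoxicity.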

[16] = read-out: Urokinase-type plasminogen activator receptor (uPAR), PLAUR (gene 5329); experiment: BSK_4H_uPAR: BioMAP Diversity Plus: 4H Assay for Urokinase-type plasminogen activator receptor (uPAR) Biomarker Activity (AID 2283030); conditions: primary human endothelial cells (HUVEC); actives raise or lower the signal
In short: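 Endpoint derived via bidirectional curve fitting against DMSO baseline; readout was ELISA detection of uPAR on umbilical vein endothelial cells at 24 h post-treatment, with SRB-stained parallel cultures assessing cytotoxicity.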

[17] = target: human Vitamin D Receptor (VDR), VDR (gene 7421) (UniProt P11473); experiment: ATG_VDR_TRANS: Attagene TRANS-FACTORIAL HepG2 Assay for human Vitamin D Receptor (VDR) (AID 2283022; active = hit-call score of the fitted dose curve at least 0.9, where 1 is the maximum)
Sequence of human Vitamin D Receptor (VDR), VDR (gene 7421) (P11473 whole entry, looked up): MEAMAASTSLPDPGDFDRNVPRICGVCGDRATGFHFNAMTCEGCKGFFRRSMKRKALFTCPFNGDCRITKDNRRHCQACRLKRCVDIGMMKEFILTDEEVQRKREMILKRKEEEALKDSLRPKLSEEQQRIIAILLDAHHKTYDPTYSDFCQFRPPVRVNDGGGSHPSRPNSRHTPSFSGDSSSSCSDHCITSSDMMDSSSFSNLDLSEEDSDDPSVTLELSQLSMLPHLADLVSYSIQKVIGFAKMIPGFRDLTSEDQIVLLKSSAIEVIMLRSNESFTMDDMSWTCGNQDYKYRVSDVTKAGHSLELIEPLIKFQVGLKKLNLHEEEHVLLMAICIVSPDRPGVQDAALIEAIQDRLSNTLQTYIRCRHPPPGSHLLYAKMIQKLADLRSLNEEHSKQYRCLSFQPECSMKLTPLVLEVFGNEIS
In short: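 Multiplexed TRANS reporter in HepG2; 24 h treatment; reporter mRNA by RT-PCR plus capillary electrophoresis; upregulation scored relative to DMSO.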

[18] = BSK_BE3C_SRB: Viability Assessment in the BioMAP Diversity Plus: BE3C Assay (AID 2283028); conditions: primary human bronchial epithelial cells
In short: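 SRB total-protein staining (0.1%, after TCA fixation) of chemically dosed human bronchial epithelial primary cells at 24 h; DMSO serves as the negative control for bidirectional curve fitting.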

[19] = BSK_3C_SRB: Viability Assessment in the BioMAP Diversity Plus: 3C Assay (AID 2283023); conditions: primary human endothelial cells (HUVEC);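 note: fitted both ways against DMSO so a hit may be signal rise or drop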
In short: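 Overt cytotoxicity is gauged in parallel confluent HUVEC cultures by SRB total-protein staining at the time of biomarker measurement, 24 h after dosing. Gain or loss of signal is fitted versus DMSO.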

Measured: AC50

Sequence of E-selectin (Homo sapiens) (P16581 whole entry, looked up): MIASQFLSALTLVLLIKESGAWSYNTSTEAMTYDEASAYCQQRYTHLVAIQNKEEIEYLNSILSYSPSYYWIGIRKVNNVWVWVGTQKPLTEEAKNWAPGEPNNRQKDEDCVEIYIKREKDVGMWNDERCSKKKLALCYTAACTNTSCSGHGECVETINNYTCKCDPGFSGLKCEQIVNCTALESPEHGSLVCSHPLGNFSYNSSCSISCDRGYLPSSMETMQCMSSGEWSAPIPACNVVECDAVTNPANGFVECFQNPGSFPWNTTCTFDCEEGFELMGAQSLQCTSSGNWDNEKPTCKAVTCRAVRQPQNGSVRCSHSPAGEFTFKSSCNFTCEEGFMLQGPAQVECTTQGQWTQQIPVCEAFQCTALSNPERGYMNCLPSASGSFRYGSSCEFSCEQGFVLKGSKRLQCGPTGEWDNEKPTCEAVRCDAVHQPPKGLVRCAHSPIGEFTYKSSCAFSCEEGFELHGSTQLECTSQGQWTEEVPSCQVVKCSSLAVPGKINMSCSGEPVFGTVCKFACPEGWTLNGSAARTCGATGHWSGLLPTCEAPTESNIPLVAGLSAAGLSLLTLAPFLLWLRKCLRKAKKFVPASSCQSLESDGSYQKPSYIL

CC(C)[C@H](C(=O)O[C@H](C#N)c1cccc(Oc2ccccc2)c1)c1ccc(Cl)cc1
active: [8] 12.9 µM
not listed: [17] | [18] | [19]
inactive: all other assays above

CCc1cnc(C2=NC(C)(C(C)C)C(=O)N2)c(C(=O)O)c1 (configuration not stated)
not listed: [2] | [3] | [19]
inactive: all other assays above

C=C(C)[C@H]1Cc2c(ccc3c2O[C@@H]2COc4cc(OC)c(OC)cc4[C@@H]2C3=O)O1
inactive: [1] | [3] | [5] | [10] | [11] | [18] | [15]
active: [4] 20 µM | [6] 34.8 µM | [7] 29.3 µM | [8] 3.82 µM | [19] 12.9 µM | [12] 0.468 µM | [13] 10.3 µM | [14] 3.9 µM | [16] 4.41 µM

C[Si](Cn1cncn1)(c1ccc(F)cc1)c1ccc(F)cc1
active: [12] 39 µM
not listed: [1] | [9] | [19]
inactive: all other assays above

N#CSCSC#N
active: [4] 10.9 µM | [6] 8.34 µM | [7] 7.62 µM | [9] 11.7 µM | [10] 10.8 µM | [19] 4.78 µM | [12] 5.45 µM | [13] 5.1 µM | [14] 10.2 µM | [15] 13.5 µM | [16] 5.82 µM
inactive: [2] | [5] | [11] | [18]

CCOP(=S)(OCC)Oc1cc(C)nc(C(C)C)n1
not listed: [1] | [17] | [19]
inactive: all other assays above

CNc1cnn(-c2cccc(C(F)(F)F)c2)c(=O)c1Cl
active: [8] 3.97 µM
not listed: [2] | [9] | [17] | [19]
inactive: all other assays above

COc1cc(OC)nc(Sc2cccc(Cl)c2C(=O)O)n1
not listed: [2] | [9]
inactive: all other assays above
